Screening results (PubChem)
D1 antag = human D1 dopamine receptor antagonism; HEK293 TREx D1 cells, calcium flux, dopamine EC80; hits give low values; activity change, negative = inhibition, % at 10 µM; AID 504652; P21728; actives 3.2% (n = 360,000); in the data active = activity change below about -30%
Target sequence (P21728 whole entry, looked up): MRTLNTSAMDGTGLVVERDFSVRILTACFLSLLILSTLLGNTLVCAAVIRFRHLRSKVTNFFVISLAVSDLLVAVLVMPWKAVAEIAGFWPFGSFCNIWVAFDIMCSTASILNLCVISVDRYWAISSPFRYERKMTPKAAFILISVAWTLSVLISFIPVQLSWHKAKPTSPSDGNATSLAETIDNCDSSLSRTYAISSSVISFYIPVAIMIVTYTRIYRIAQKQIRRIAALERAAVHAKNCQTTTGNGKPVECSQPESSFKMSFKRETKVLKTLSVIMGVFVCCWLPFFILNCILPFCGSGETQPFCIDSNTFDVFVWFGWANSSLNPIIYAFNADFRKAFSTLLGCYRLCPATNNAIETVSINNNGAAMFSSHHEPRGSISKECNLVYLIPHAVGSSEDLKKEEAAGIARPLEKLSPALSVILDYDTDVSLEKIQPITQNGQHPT
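Tetracycline-induced HEK293 Trex D1 cells, force-coupled to calcium, dye-loaded; compounds added and read 180 s, then EC80 dopamine added and calcium flux tracked kinetically another 180 s.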
TRHR enhancer-1 = allosterically enhances the human TRH receptor. P34981. enhancement, % at 2 µM. TRHR cells, fluo-8 calcium fluorescence, EC20 TRH enhancement. actives 0.66% (n = 360,000); in the data active = enhancement above about 30%
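Enhancer read-out: after compound pinning and an initial kinetic agonist-mode read, an EC20 of TRH (10 nM final) was injected and fluo-8 calcium signal (Ex 480/Em 530) followed at 1 s/cycle for 100 cycles in TRHR-expressing cells.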
D1 ag = human D1 receptor agonism; P21728; HEK293 T-REx D1 cells, calcium flux, agonist mode; activation, % at 2 µM; actives 1% (n = 360,000); in the data active = activation above about 30%
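Agonism was scored from calcium flux recorded over 180 s (1 read/s) after pintool compound addition, following a 10-cycle baseline. Cells were inducible force-coupled HEK293 TREx D1, plated overnight at 30 C and loaded with no-wash calcium dye.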
TRHR agonist-1 = TRH receptor (human) agonism; TRHR cells, calcium flux fluo-8, FDSS agonist mode; activation, % at 2 µM; actives 0.18% (n = 360,000); AID 493084; in the data active = activation above about 30%
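TRHR-expressing cells, plated overnight in medium with 10% serum, were loaded with fluo-8 calcium dye at room temperature. After a 10 s baseline, library compound was pin-added and calcium release was recorded kinetically (ex 480/em 530) as agonist response.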
D1 potentiator = potentiators of human D1 dopamine receptor | P21728 | HEK293 TREx D1 cells, calcium flux, dopamine EC20 potentiation | potentiation, % at 10 µM | actives 0.036% (n = 360,000); in the data active = potentiation above about 30%
TRHR enhancer-2 = confirmation of human TRH receptor allosteric enhancers; shares compounds with TRHR enhancer-1; TRH receptor cell assay, enhancer confirmation qHTS; activity change, negative = inhibition, % at 46.1 µM; 970 tested, under 10 active;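 also: compound effect scored on response to added TRH at EC20 of 10 nM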
TRHR agonist-2 = human TRH receptor agonism confirmation. shares compounds with TRHR enhancer-1. Potency, µM (titrated, usually from 46.1 µM), hits mostly activators. actives 8% (n = 970). TRHR-expressing cells, agonist activation read-out; also: nearly all actives have a fitted effect of over 75% in size
Each line names hits and unclear results; the compound was inactive in the other large screens (follow-up assays come after a bar, where shown). This is a sample that favours compounds with a hit; in the whole collection about 4.6% have one here. Unless noted, calls follow the shape of the dose curve; as a rule, active = well fitted curve in the direction sought with a large enough effect; inconclusive = small, poorly fitted or top-dose-only effect, or another doubt; inactive = no such curve, though single readings can be large; an effect the other way counts as inactive or inconclusive.

Cc1ccc(NC2=NCC(=O)N2CCc2ccccc2)cc1C	none
Oc1oc(-c2cccc3ccccc23)nc1/C=N/c1nccs1	D1 ag 43.6, TRHR agonist-1 34.1 | TRHR enhancer-2 inactive | TRHR agonist-2 inconclusive
COc1cc(NC(=S)NCCc2c[nH]c3ccccc23)c(OC)cc1Cl	TRHR enhancer-1 49 | TRHR enhancer-2 inactive | TRHR agonist-2 inactive
O=c1cc(CN2CCC(Cc3ccccc3)CC2)nc2sccn12	none
COc1ccc(CCNC(=O)c2cccc(-n3cnc4cccnc43)c2C)cc1OC	none
CCN1CCN(c2nc3c(C)cccn3c(=O)c2/C=C(\C#N)S(=O)(=O)c2ccccc2)CC1	none
COCCNC(=S)N1CCN(c2nc(-c3ccccc3)cs2)CC1	none
CCOc1ccccc1N1CC(C(=O)Nc2cccc(S(=O)(=O)N3CCCCC3)c2)CC1=O (stereo unspecified)	TRHR enhancer-1 73.7 | TRHR enhancer-2 inactive | TRHR agonist-2 inactive
Cc1ccc(Cl)cc1N1CCN(C(=O)c2cc(S(=O)(=O)N3CCCC3)c[nH]2)CC1	none
COc1ccccc1CNC(=O)N1CCN(S(=O)(=O)c2ccc(C)cc2)CC1	TRHR enhancer-1 42 | TRHR enhancer-2 inactive | TRHR agonist-2 inactive
Cc1ccc(NC(=O)c2cc(S(=O)(=O)N3CCCC3)cn2C)cc1C	TRHR enhancer-1 47 | TRHR enhancer-2 inactive | TRHR agonist-2 inactive
Cc1ccccc1CNC(=O)CCCn1c(=O)c2cccn2c2cccnc21	none
O=C(NCCc1ccc(Cl)cc1)c1cc(-c2ccccn2)nc2ccccc12	TRHR enhancer-1 49.1 | TRHR enhancer-2 inactive | TRHR agonist-2 inactive
CCn1c(CC(=O)Nc2ccccc2)n[nH]c1=S	TRHR enhancer-1 52.0 | TRHR enhancer-2 inactive | TRHR agonist-2 inactive
COc1cc(Cl)c(C)cc1NC(=O)CCc1c(C)nc2cc(-c3cccc(F)c3)nn2c1C	none
CCNC(=O)C1CCCN(c2nnc(C)c3c(C)n(-c4ccc(C)cc4)nc23)C1 (stereo unspecified)	none
Cc1ccc(C)c(C2=CSC3=NCCN23)c1	TRHR enhancer-1 67.6 | TRHR enhancer-2 inactive | TRHR agonist-2 inactive
O=[S+]([O-])(c1ccc2nsnc2c1)N1CCN([S+](=O)([O-])c2c(F)cccc2F)CC1	none
CC(NC(=O)c1cc(Br)cs1)C1CCCO1 (stereo unspecified)	TRHR enhancer-1 52 | TRHR enhancer-2 inactive | TRHR agonist-2 inactive
COC(=O)c1[nH]c2cc(OC)ccc2c1NC(=O)CCN1CCCCC1	none
COc1cc2ncnc(NCc3ccco3)c2cc1OC	TRHR enhancer-1 74.5 | TRHR enhancer-2 inactive | TRHR agonist-2 inactive
C/C(=N\NC(=O)CSc1nnc(C)s1)c1ccc(Cl)cc1	TRHR enhancer-1 43 | TRHR enhancer-2 inactive | TRHR agonist-2 inactive
CC(=O)c1ccccc1OCCOc1ncnc2sccc12	TRHR enhancer-1 59.8 | TRHR enhancer-2 inactive | TRHR agonist-2 inactive
CCCCN1C(=O)/C(=C/C=C2/CC(C)(C)CN2C)SC1=S	D1 ag 128, TRHR agonist-1 39 | TRHR enhancer-2 inactive | TRHR agonist-2 9.2µM
Cc1ccc(Sc2ccc(N3CCC(C(=O)Nc4ccc(C)c(F)c4)CC3)nn2)cc1	none
O=C(CCNC(=O)C1CCN(S(=O)(=O)c2ccc(F)cc2)CC1)NCc1cccc(Cl)c1	none
CCOc1ccc(NC(=O)CSc2nc3nc(C)c(Cc4ccccc4)c(C)n3n2)cc1	none
Brc1ccc(/C=N/Nc2ccc3ccccc3n2)cc1	TRHR enhancer-1 51 | TRHR enhancer-2 inactive | TRHR agonist-2 inactive
COC(=O)c1ccc(COc2ccc(/C=N/N3CCN(C)CC3)cc2)cc1	none
CCc1nn(CC(=O)NCCCc2ccccc2)c(=O)c2cc3c(OC)cccc3n12	none
COc1cc(/C=C2\SC(=S)N(NS(=O)(=O)c3ccc(C)cc3)C2=O)ccc1O	D1 ag 81.6, TRHR agonist-1 36.0 | TRHR enhancer-2 inactive | TRHR agonist-2 inconclusive
COc1ccccc1N1CCN(C(=O)c2cc(-c3ccc(F)cc3)on2)CC1	none
O=S(=O)(NCC(c1ccco1)N1CCN(c2ccccc2)CC1)c1ccccc1 (stereo unspecified)	none (no result: D1 antag)
CCOc1ccccc1CNc1ncnc2ccc(-c3c(C)noc3C)cc12	none
Cc1cccn2c(=O)c(C=Nc3ccccc3)c(NCCO)nc12	TRHR enhancer-1 44 | TRHR enhancer-2 inactive | TRHR agonist-2 inactive
Cc1ccc2nc(CSc3nnc4ccccn34)cc(=O)n2c1	TRHR enhancer-1 51 | TRHR enhancer-2 inactive | TRHR agonist-2 inactive
Cc1oc2cc3oc(=O)c(CC(=O)N[C@@H](C)C(=O)NC(Cc4ccc(Cl)cc4)C(=O)O)c(C)c3cc2c1C (stereo partly specified)	TRHR enhancer-1 43.7 | TRHR enhancer-2 inactive | TRHR agonist-2 inactive
CCN1C(=S)SC(=O)C1=C1C=C(C)OC(C)=C1	none
O=C(NCCc1ccc(Cl)cc1)c1cc(=O)[nH]c2ccccc12	TRHR enhancer-1 42.9 | TRHR enhancer-2 inconclusive | TRHR agonist-2 inactive
OC1CCC(NC(=S)Nc2ccc(SC(F)F)cc2)CC1 (stereo unspecified)	none
CCOc1ccc(-c2nc(CSCC(=O)N3CCN(c4ccc(F)cc4)CC3)c(C)o2)cc1	none
Cc1cc2c(s1)c1cnn(Cc3cccc(C(F)(F)F)c3)c(=O)c1n2C	none
CCc1ccc(N2C(=O)CC(c3ccc(F)cc3)C3=C2COC3=O)cc1 (stereo unspecified)	TRHR enhancer-1 73 | TRHR enhancer-2 inactive | TRHR agonist-2 inactive
Cc1ccc(-c2noc(Cn3nc(C(=O)O)c4ccccc4c3=O)n2)cc1	none
CCc1ccccc1N(CC(=O)N/N=C/c1ccc(OC(=O)OC)c(OC)c1)S(C)(=O)=O	TRHR agonist-1 43 | TRHR enhancer-2 inactive | TRHR agonist-2 inactive
CCCCOc1ccc(C(=O)NCC(=O)N2CC(C)CC(C)C2)cc1 (stereo unspecified)	TRHR agonist-1 40 (no result: D1 potentiator) | TRHR enhancer-2 inactive | TRHR agonist-2 inactive
O=C(Cc1ccc([N+](=O)[O-])cc1)N1CCN(c2ccc([N+](=O)[O-])cc2)CC1	none
CC(=O)c1c(C)[nH]c(C(=O)CN2CCN(S(=O)(=O)c3ccccc3[N+](=O)[O-])CC2)c1C	D1 antag -31, TRHR enhancer-1 45 | TRHR enhancer-2 inactive | TRHR agonist-2 inactive
COCCNC(=O)c1cc2c(=O)n3cccc(C)c3nc2n1C	TRHR enhancer-1 41.2 | TRHR enhancer-2 inconclusive | TRHR agonist-2 inactive
NS(=O)(=O)c1ccc(NC(=O)CN2CCc3ccccc32)cc1	TRHR enhancer-1 56.1 | TRHR enhancer-2 inactive | TRHR agonist-2 inactive
COc1ccc(NC(=O)CS(=O)(=O)c2cn(CC(=O)N3CCCC3)c3ccccc23)c(OC)c1	none
C/C=C/c1ccc(OCC(=O)Nc2ccncc2)c(OC)c1	none
CCOc1ccc(NC(=O)CN(C)C(=O)C2CC2C)cc1OCC (stereo unspecified)	none
CCCc1cc(=O)[nH]c(SCC(=O)Nc2nc3ccc(OCC)cc3s2)n1	none
